We go through 40 sequences from the supplement of paper PMC10338343.

± gives the standard deviation.

The test system of the assay is MILI (PIWIL2) piRISC loaded with piRNA #1 (26 nt). Description: pre-steady-state target cleavage rate (min^-1); guide: piRNA #1 5'p-UGAGGUAGUAGGUUGUAUAGUAUCCA; MIWI and MILI are mouse PIWI proteins and EfPiwi is from a freshwater sponge; tags in brackets are library labels; higher = faster piRNA-guided slicing of the target. The note with it: auxiliary factor: 500 nM mouse GTSF1. The method, boiled down:
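Cleave-'n-Seq: 1 nM active affinity-purified piRISC with one synthetic guide and 0.1 nM transcribed, DNA-blocked target RNA library were mixed, with or without 500 nM GTSF1 partner protein, in HEPES–potassium acetate buffer at 33 °C for 0–8 or 0–960 min. Uncleaved targets were sequenced and normalised to depth and to weakly complementary targets, three trials were pooled, and k3 was capped at 0.0001 min^-1. The pre-steady-state cleavage rate was fitted […].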
With GGAGACCUAUGAUAUGAAGCUACUUCCUCA, the “pre-steady-state target cleavage rate” value is less than 0.0001.
On to GGAGAGGAUACUAUAGUUCCUACUACCUCA, for which the “pre-steady-state target cleavage rate” value was 0.18 ± 0.015.
The same measure for GGAGACCUAUGUAUUCAACCUACAACCUCA: 0.0352 ± 0.0064; for GGAGACCUAUCUAAACAACCAACUACCUCA: 0.00401 ± 0.0024; for GGAGUGCAUACUAUACAACCUACUUCCUCA: 0.00653 ± 0.0022.
The same measure for GGAGACCUAUCUUUACAACCUACUAGCUCA: 0.0374 ± 0.0091; for GGAGACGAUACUAUACAACCUACUACCUGCA: 0.203 ± 0.021.
GGAGACCUAUCUAUACAACCUACUACGAGA: the “pre-steady-state target cleavage rate” value came out at 0.0633 ± 0.017.
Consider GGAGACCUUACUAUACAACCUUCUACCACA, for which the “pre-steady-state target cleavage rate” value was determined as 0.00842 ± 0.0039.
Take GGAGACCAUACUAUACAACCAACUACCACA: the “pre-steady-state target cleavage rate” value is 0.00384 ± 0.0026.
The same measure for GGAGACCUAUGAUUACAACCUACUACCAUCA: 0.00378 ± 0.0028.
Take GGAGACCUAACUAUACAACCUACUAGCCUCA: the “pre-steady-state target cleavage rate” value is 0.186 ± 0.035.
The same measure for GGAGACCUAACAAUACAACCUACAACCUCA: 0.0691 ± 0.019; for GGAGACCUAACAAUACAACCUACUACCACA: 0.0755 ± 0.019.
Consider GGAGACCUAACUAUAGAACCUACUAGCUCA, for which the “pre-steady-state target cleavage rate” value was 0.00426 ± 0.0041.
The same measure for GGAGUGGAUACUAUAGAACCAACUACCUCA: 0.00293 ± 0.0022.
As to GGAGACCUUACUAAACAACGUACUACCUCA, the “pre-steady-state target cleavage rate” value came out at 0.015 ± 0.0024.
Consider GGAGACGAUACUAUAGAACCUACAACCUCA, for which the “pre-steady-state target cleavage rate” value came out at 0.0115 ± 0.0039.
The same measure for GGAGACCUAUGAUUGACAACCUACUACCUCA: 0.00768 ± 0.0032; for GGAGACCUAACUAUACAACCUACAUGCUCA: 0.0479 ± 0.022; for GGAGACCUAUGUUAUCAACCUACUACCUCA: 0.0125 ± 0.0029.
For GGAGACCUAACUUUACAAGCUACUACCUCA, the “pre-steady-state target cleavage rate” value was found to be 0.135 ± 0.025.
The same measure for GGAGACCUUACUAUACAACCAACUACGUCA: 0.00333 ± 0.0023.
The same measure for GGAGAGGAUACUAUAGAACCUACAACCUCA: 0.00427 ± 0.0024; for GGAGACCUAUCUAUACAACCUUCUUCCUCA: 0.00365 ± 0.0029; for GGAGACCUAUGAUAUGUACCAACUAGCUCA: less than 0.0001.
The same measure for GGAGACCUUACUAUACAUCCUACUACGUCA: 0.141 ± 0.022.
Regarding GGAGACCUAUGAUUACAACGUACUACCACA, the “pre-steady-state target cleavage rate” value worked out at 0.00319 ± 0.0028.
The same measure for GGAGACCUUACUAUACAACCUACUUGCUCA: 0.098 ± 0.021.
The same measure for GGAGAGGAUACUAAACAACCUACUACGUCA: 0.0356 ± 0.0057.
The same measure for GGAGACCUAUGAUUACAACCUAUCUACCUCA: 0.00755 ± 0.003; for GGAGACCUAUGAUUACAUCCUACUACCUGA: 0.0052 ± 0.0025.
Regarding GGAGACCUAUGUAUACAACCUACUACCUACA, the “pre-steady-state target cleavage rate” value was 0.0588 ± 0.0083.
The same measure for GGAGACCUAUCUAUACAACCUACUACUCUCA: 0.194 ± 0.021; for GGAGACCUAUGAAUACUACCUACAACCUCA: 0.00497 ± 0.0016; for GGAGACCUAUGAAUACAACCUAGCUACCUCA: 0.00489 ± 0.0025.
The same measure for “GGAGACCUAUGAUUACAACCUACUACCUCC [g2:g17:cont:t1C]”: 0.00979 ± 0.0034; for GGAGACCUAACUAUACAACCUACUUCGUCA: 0.0423 ± 0.017.
As to GGAGACGAUACUAUACAACCUACUGACCUCA, the “pre-steady-state target cleavage rate” value is 0.118 ± 0.015.
The same measure for GGAGACCUAACUAUACUACCUAGUACCUCA: 0.0154 ± 0.0058.
